According to PubChem BioAssay AID1851 (National Center for Advancing Translational Sciences (NCATS), 2009):
In all, about 16,000 compounds went through this assay and about 5,800 (36%) were called active. Not shown: some 23% with an inconclusive outcome. The call rests on the fitted dose curve; in most records, active means well fitted curve in the direction sought with a large enough effect; inconclusive means small, poorly fitted or top-dose-only effect, or effect the other way; inactive means no such curve, though single readings can be large or run the other way. Some of the results follow.

These compounds were tested against Cytochrome P450 2C19 (Homo sapiens) (UniProt P33261) (assay: Cytochrome panel assay with activity outcomes). Settings: recombinant CYP, pro-luciferin dealkylation, luminescence, p450-cyp2c19; series mostly up to 57.1 µM; activity, negative = inhibition: at the top concentration.
Cytochrome P450 2C19 (Homo sapiens), sequence (P33261 whole entry, looked up): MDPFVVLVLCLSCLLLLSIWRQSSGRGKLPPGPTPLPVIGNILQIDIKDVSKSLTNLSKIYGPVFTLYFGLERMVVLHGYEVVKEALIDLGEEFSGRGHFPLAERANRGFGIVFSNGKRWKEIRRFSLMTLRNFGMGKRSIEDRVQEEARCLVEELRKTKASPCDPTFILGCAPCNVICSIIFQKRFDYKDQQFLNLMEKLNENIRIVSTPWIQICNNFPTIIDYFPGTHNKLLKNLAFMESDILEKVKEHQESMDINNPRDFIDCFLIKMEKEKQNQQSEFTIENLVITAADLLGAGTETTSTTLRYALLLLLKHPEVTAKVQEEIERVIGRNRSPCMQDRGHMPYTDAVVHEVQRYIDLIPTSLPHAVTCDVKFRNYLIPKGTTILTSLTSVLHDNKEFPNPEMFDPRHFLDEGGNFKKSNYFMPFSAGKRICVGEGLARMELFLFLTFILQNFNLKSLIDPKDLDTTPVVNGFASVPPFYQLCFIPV
On the % scale 0 is the no-effect control and ±100 the full control effect.

AC50, active:
NC1(C(=O)O)C[C@H](C(=O)O)[C@H](C(=O)O)C1 (stereo not given in full) 0.398 µM
COc1cc(C(=O)Nc2cc(C(F)(F)F)ccc2Cl)cc(OC)c1OC 22.4 µM
O=C(NC(=S)N(CCCCO)C1CCCCC1)c1sc2ccccc2c1Cl 7.08 µM
COc1cccc([C@@H]2Oc3ccc(OC)cc3/C(=N/OC[C@@H](O)COCc3ccco3)[C@@H]2O)c1 1.58 µM
O=C1CCCc2ccccc2N1Cc1ccccc1Cl 1 µM
CC(C)CC1CC(=O)OC1(C)C(=O)CSc1nc2ccccc2s1 (stereo not given) 7.94 µM
O=C(Nc1ccc(Cl)cc1)OCc1cc(-c2ccccc2)on1 0.447 µM
OC(COCC1COc2ccccc2O1)CN1CCN(c2ccccc2F)CC1 (stereo not given) 28.2 µM
ON(CCc1ccncc1)Cc1ccccc1 0.316 µM
CCN(CC)CCN1c2ccccc2Sc2ccc3ccccc3c21 1 µM
COc1ccc(/C=N/n2c(-c3cccs3)n[nH]c2=S)cc1 17.8 µM
COc1ccc([N+](=O)[O-])cc1NC(=S)NC(NC(=O)Cc1ccc(OC)c(OC)c1)C(Cl)(Cl)Cl (stereo not given) 0.708 µM
CCOC(=O)CSc1cc(CS(=O)c2ccc(Cl)cc2)nc(-c2ccccc2)n1 (stereo not given) 0.126 µM
COc1ccc2c(c1)c(CC(=O)O)c(C)n2Cc1ccc(Cl)cc1 10 µM
CCc1ccc(N(C(=O)c2snc(C(N)=O)c2N)C(C(=O)NCCC(C)C)c2c[nH]c3ccccc23)cc1 (stereo not given) 2.24 µM
Cc1cc(N)n2ncc(-c3ccc(Cl)cc3)c2n1 15.8 µM
CCOC(=O)C1=C(C)N=C2SC(C(=O)OC)=CC(=O)N2C1c1ccc(F)cc1 (stereo not given) 1.26 µM
Cc1ccc(OC(=O)c2ccc(N3CCOCC3)c([N+](=O)[O-])c2)cc1 20 µM
CCOC(=O)NCc1ccc2c(c1)cc(C)n2C 15.8 µM
Cc1ccc(S(=O)(=O)NCC(=O)N(CC(=O)NCc2ccco2)Cc2cccs2)cc1 14.1 µM
COC(=O)c1cc(C(=O)c2cccc(Cl)c2Cl)cn1C 1.26 µM
O=C(Oc1ccccc1)N1CCC[C@@]2(CCN(c3ccncc3)C2)C1 5.01 µM
CCCc1ccc(Oc2cc(C)nc(N3CCOCC3)n2)cc1 11.2 µM
CC(C)(Oc1ccc(Cl)cc1)C(=O)Nc1ccncc1 0.0562 µM
CCOC(=O)c1ccc(NC(=O)C2(c3ccc(OC)cc3)CCOCC2)cc1 2.24 µM
COc1ccc(CNc2ncncc2-c2ccccc2C)c(OC)c1 1.58 µM
Cc1ccc(CSc2nnc([C@@H]3CCCN3)o2)cc1 7.08 µM
COc1cccc(-c2ccc3ncnc(NCc4cnc(C)cn4)c3c2)c1 15.8 µM
c1coc(CN2CCN(C(c3cccs3)c3nnnn3C3CCCC3)CC2)c1 (stereo not given) 10 µM

activity, negative = inhibition, inactive:
Clc1ccc(Cl)c(SCCCN2CCNCC2)c1 11.4% [at 11.4 µM]
CC(=O)NCCNc1nc(-c2ccccc2C)nc2ccccc12 -22.4%
CCCOc1ccc(C(=O)NNC(=S)NC(=O)c2cc(-c3ccccc3)nc3ccccc23)cc1 -21.5%
CCOCCCn1cnc2c(c1=O)c1nc3ccccc3nc1n2-c1ccccc1 -8.6%
C[C@H]1CC(C)(C)C[C@@](OCCN2CCCCC2)(c2ccccc2)C1 -2.08% [at 11.4 µM]
CNC(C)c1cc(OC)ccc1OC (stereo not given) -11.9%
Cc1ccc(S(=O)(=O)Oc2cc(S(=O)(=O)O)cc3cc(S(=O)(=O)O)cc(N)c23)cc1 7.86% [at 11.4 µM]
Nc1nc(C(=O)O)c(N=Nc2ccccc2)c(=O)[nH]1 -7.57% [at 11.4 µM]
COc1ccc(NC(=O)N2CC3(CCN(C(=O)c4ccc(OC)cc4)CC3)C2)cc1 5.03%
CC[N+](C)(C)c1cccc(O)c1 3.62%
CON1C(=O)C(=O)N(OC)C2CCCCC21 (stereo not given) 24.9%
C[N+](C)(C)c1cc2c(nn1)Nc1ccccc1S2 -41.4% [at 11.4 µM]
O=C(Nc1ccc2ccccc2c1)[C@@H]1C[C@H]1[C@@H](NP(=O)(c1ccccc1)c1ccccc1)c1ccccc1 0.45%
COc1cccc(Cn2c(=O)c(-c3cccc(C#N)c3)nc3cnc(N4CCN(C)CC4)nc32)c1 20.9%
COc1ccc(-c2cc(C(F)(F)F)nc(N3CCN(C)CC3)n2)cc1OC -25.1%
CCn1c(SC)nnc1C1CCN(S(=O)(=O)c2ccc(OC)cc2)CC1 -16.5%
NC(N)=NNC(=O)C(=O)O 28.3% [at 11.4 µM]
CCCc1nnc(SCC(=O)N2CCCC(C)C2)n1CC1CCCO1 (stereo not given) -12.9%
O=c1c(-c2cccs2)nc2cnc(N3CCOCC3)nc2n1-c1ccccc1 -11.6%
O=C(COc1ccc(Cl)cc1)Nc1ccc(N2CCN(C(=O)c3ccco3)CC2)cc1 -27.1%
COc1ccccc1CNC(=O)C/C(C)=N/NC(=O)Cc1ccccc1 -3.74%
CC(C)OC(=O)c1cc2c(OC[C@@H](O)CNC(C)(C)C)cccc2[nH]1 -10.6%
CC(C)=CCC/C(C)=C/CO/N=C1/C[C@@H](O)[C@@H](O)[C@@H]2[C@@H]3C(=O)N(C(C)(C)C)C(=O)[C@H]3CC[C@H]12 12.2% [at 11.4 µM]
Cc1cc2c(nc1C)CCCCN2C[C@H](O)CN1CCCc2nc(-c3ccc(Br)cc3)ccc21 -10.8% [at 11.4 µM]
CN(C)CCn1c(CO)nc2c1c(=O)n(C)c(=O)n2C 29.8% [at 11.4 µM]
COCCn1c(=O)cnc2cnc(Nc3ccccc3)nc21 -14.5%
CCCc1c(OCCCOc2ccc(OCC(=O)O)cc2)ccc(CC=O)c1O 14%
OC[C@H]1NC[C@H](O)[C@@H](O)[C@H]1O 17.1%
O=C(NCC1CCCO1)c1nn2c(c1Cl)NC(c1ccc(F)cc1)CC2C(F)(F)F (stereo not given) -14.1%
CCN1C(=O)[C@H]2[C@H]3[C@H](O)[C@H](O)C/C(=N/OC[C@@H](O)[C@H]4O[C@H]5OC(C)(C)O[C@H]5[C@@H]4O)[C@@H]3CC[C@@H]2C1=O 15% [at 11.4 µM]
COc1ccc(Cc2c(N)nc(N)nc2N)cc1 5.91%
